The campaign covered roughly 310,000 compounds. About 14,000 (4.5%) showed an effect of 50% or more. Effects have a minus sign here. What follows is part of a selection rich in strong results, with near analogues and random picks from the rest.
biological target: human ether-à-go-go-related gene (hERG) potassium channel (human, UniProt Q12809); assay: primary screen, population patch clamp on CHO cells stably expressing hERG; higher = less effect of the substance
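Note: peak tail current of the secondary pulse compared with the same well before compound.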

human ether-à-go-go-related gene (hERG) potassium channel, sequence (Q12809 whole entry, looked up): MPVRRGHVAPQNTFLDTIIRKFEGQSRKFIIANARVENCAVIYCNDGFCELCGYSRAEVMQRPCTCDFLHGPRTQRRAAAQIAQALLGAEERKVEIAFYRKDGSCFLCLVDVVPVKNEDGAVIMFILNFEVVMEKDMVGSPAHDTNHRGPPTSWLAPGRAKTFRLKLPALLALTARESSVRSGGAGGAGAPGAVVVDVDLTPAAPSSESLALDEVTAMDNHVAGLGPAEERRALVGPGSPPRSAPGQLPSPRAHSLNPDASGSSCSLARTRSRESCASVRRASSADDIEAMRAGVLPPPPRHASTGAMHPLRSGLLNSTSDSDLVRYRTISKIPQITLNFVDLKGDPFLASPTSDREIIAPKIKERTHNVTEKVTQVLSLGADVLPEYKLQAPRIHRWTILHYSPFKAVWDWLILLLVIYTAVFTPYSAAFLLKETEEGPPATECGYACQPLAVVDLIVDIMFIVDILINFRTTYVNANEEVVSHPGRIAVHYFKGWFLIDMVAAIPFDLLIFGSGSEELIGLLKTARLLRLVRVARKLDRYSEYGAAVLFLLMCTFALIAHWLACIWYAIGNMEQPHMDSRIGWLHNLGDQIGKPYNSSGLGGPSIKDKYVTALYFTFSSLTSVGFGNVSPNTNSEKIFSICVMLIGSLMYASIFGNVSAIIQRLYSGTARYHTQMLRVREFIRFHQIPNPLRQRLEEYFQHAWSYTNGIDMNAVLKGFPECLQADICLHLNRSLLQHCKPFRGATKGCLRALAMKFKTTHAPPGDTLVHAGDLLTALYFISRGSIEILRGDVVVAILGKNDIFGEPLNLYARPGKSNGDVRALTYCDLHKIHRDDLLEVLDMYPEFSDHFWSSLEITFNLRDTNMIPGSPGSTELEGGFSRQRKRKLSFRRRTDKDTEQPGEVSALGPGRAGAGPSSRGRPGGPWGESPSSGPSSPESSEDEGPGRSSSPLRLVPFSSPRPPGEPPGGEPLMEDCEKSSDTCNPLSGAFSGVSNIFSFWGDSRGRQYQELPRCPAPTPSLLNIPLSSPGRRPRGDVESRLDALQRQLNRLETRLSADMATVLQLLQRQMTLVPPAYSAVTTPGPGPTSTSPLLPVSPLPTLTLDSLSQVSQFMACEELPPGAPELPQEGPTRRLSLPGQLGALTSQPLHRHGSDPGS

SMILES | hERG current change (%, negative = inhibition) at 10uM
Cc1cc(C)c(NC(=O)NC(=O)c2ccc(F)cc2)c(C)n1 | -0.738%
COc1ccc([N+](=O)[O-])cc1N(CC(=O)O)S(C)(=O)=O | 13.7%
Cc1cc(C)c(OCCOCCN2CCN(C)CC2)c(Cl)c1.O=C(O)C(=O)O | -5.21%
CC(=O)N1CCN(c2nc(C)nc3sc4c(c23)CCC(C)C4)CC1 (stereo not shown) | -19.3%
CCn1cnc2cc(NCc3cccc(OC)c3O)ccc21 | -5.91%
O=C(CSc1nnc(-c2ccccn2)n1Cc1ccco1)c1ccccc1 | -42.5%
CC1CCN(C(=O)c2cc3ccccc3c(=O)o2)CC1 | 5.74%
CCOc1cc(N2CCOCC2)c(OCC)cc1NC(=O)CN1CCC(Cc2ccccc2)CC1 | -3.67%
CC1(C)C=Cc2cc3ccc(=O)oc3cc2O1 | 3.51%
COc1cc(C(CCN2CCN(c3ccccc3)CC2)c2c(OC)cc(OC)c3ccc(=O)oc23)cc(OC)c1OC (stereo not shown) | -8.86%
O=C(O)c1ccccc1N1C(=O)C2C3c4ccccc4C(Br)(c4ccccc43)C2C1=O (stereo not shown) | 18.4%
CC(Oc1ccc(Br)cc1)C(=O)Nc1nc(-c2ccccn2)cs1 (stereo not shown) | -5.7%
N#CC(Cc1ccc(OC(F)F)cc1)c1nc2ccccc2[nH]1 (stereo not shown) | -70.1%
O=C(Cn1nnc(-c2ccc(CN3CCOCC3)cc2)n1)NC1CCCCC1 | -12.4%
O=C(O)C(=O)O.c1ccc(CC2CCN(Cc3ccccn3)CC2)cc1 | -23.1%
O=C(NC1CCCCCC1)c1ccc(CN2CCOCC2)cc1 | 11.3%
CCn1c(C)nc2cc(C(=O)N/N=C/c3ccccc3C)ccc21 | -12.8%
CN1CCN(Cc2nc3ccccc3n2C)CC1 | -0.083%
COc1ccc(CNC(=O)CCSCc2ccc(C)cc2)cc1 | -16.2%
CCOc1ccc(NC(=O)N(CCC(C)C)C2CCN(C(C)=O)CC2)cc1 | -9.87%

SMILES | hERG current change (%, negative = inhibition) at 10uM
CC(C)CCN(CC(=O)NC1CCCC1)C(=O)C(=O)Nc1ccc2c(c1)OCCO2 | 11%
CC(=O)N1CCN(c2ccc([N+](=O)[O-])c(NCc3cccnc3)c2)CC1 | -22.3%
N#C/C(=C/c1ccc(-c2ccccc2[N+](=O)[O-])o1)C(=O)NCCN1CCCCC1 | -69.1%
COc1ccc2oc(C(=O)c3ccccc3)c(NC(=O)CN3CCN(C)CC3)c2c1 | -59.8%
CC(C)c1nc(CN(C)C(=O)N[C@H](C(=O)N[C@@H](Cc2ccccc2)C[C@H](O)[C@H](Cc2ccccc2)NC(=O)OCc2cncs2)C(C)C)cs1 | -24.5%
COc1ccccc1OCCOc1ccc(/C=C2\C(=N)N3N=C(S(C)(=O)=O)SC3=NC2=O)cc1 | 12%
CCCc1cnc(N2CCN(C(=O)c3ccc(OC)cc3)CC2)nc1 | -52.4%
Cc1ccc(C2=NN(CC(=O)NCCC(C)C)C(=O)CC2)cc1 | 4.58%
CCN(c1ccccc1)S(=O)(=O)c1ccc(C(=O)Oc2ccc(C(C)=O)cc2)cc1 | 8.41%
Cc1cc(C(=O)N2CCCC(C(=O)c3cc(F)ccc3F)C2)c(C)o1 (stereo not shown) | -4.31%
Cc1ccc(OCCOC(=O)c2cc(S(=O)(=O)N3CCCCC3)ccc2N2CCOCC2)cc1 | -9.24%
NC1=NC[C@H](Cc2ccccc2)N1CCc1cccc(F)c1 | 6.16%
Clc1ccccc1/C=C/C=N/Nc1nc(N2CCOCC2)nc(N2CCOCC2)n1 | -58.4%
O=C(CN1CCN(S(=O)(=O)c2ccccc2[N+](=O)[O-])CC1)Nc1ccc(N2CCOCC2)cc1 | -12.9%
O=C(Nc1ccccc1C(=O)N1CCCC1)c1cccc(S(=O)(=O)N2CCCCCC2)c1 | -39.3%
COc1ccc(-c2nn(-c3ccccc3)cc2/C=C2/SC(=S)N(CCCC(=O)O)C2=O)c(C)c1 | 26%
Cc1cccc(C)c1NC(=O)c1cccc2c1C(=O)N(C1CCCCC1)C2 | -7.01%
COc1cc(SC)ccc1C(=O)N1CCN(c2ccccc2F)CC1 | -33.8%
Cc1cccc(CN2CCC(CNC(=O)Cn3ncc4c([nH]c5ccccc54)c3=O)CC2)c1 | -23.1%
Cc1cccc(C(=O)NC2CCN(CC(=O)NCc3ccccc3F)CC2)c1 | -33.2%

SMILES | hERG current change (%, negative = inhibition) at 10uM
Cc1ccc(NC(=S)NC2CC3CCC(C2)N3Cc2ccco2)cc1C (stereo not shown) | -36.1%
COc1ccccc1NC(=O)CN1CCC(c2nc3ccc(C)cc3[nH]2)CC1 | -57.7%
CC1CCc2nc(NC(=O)CN3CCN(c4ccccc4)CC3)sc2C1 (stereo not shown) | -6.29%
O=C(OCc1nc2ccsc2c(=O)[nH]1)c1ccc(Cl)s1 | -5.59%
Cc1nnc(SCc2ccccc2)n1CC1CCCO1 (stereo not shown) | 11.9%
O=C(NC1CCN(Cc2ccccc2)CC1)c1ccccc1 | -33.3%
CC1CCN(CCC(=O)Nc2ccc(Br)cc2)CC1.Cl | -54.6%
O=C(Cc1ccccc1)Nc1cc([N+](=O)[O-])ccc1N1CCOCC1 | -36.2%
C=CCn1c(O)c(C(CC)=Nc2ccc3c(c2)CCC3)c(=O)[nH]c1=O | 1.65%
O=C(Nc1ccc(C(=O)O)cc1)/C(=C\c1ccco1)NC(=O)c1ccccc1 | 21.2%
Cc1ccc(S(=O)(=O)N2CCOCC2)cc1C(=O)N(C)CCOc1ccc(Cl)cc1 | -64%
COc1ccccc1NC(=O)N1CCC(NC(=O)C2CCCCC2)CC1 | 5.27%
CN(C)S(=O)(=O)c1cccc(NC(=O)c2sccc2-c2ccccc2)c1 | -26.1%
Cc1ccc(Sc2ccc(CN3CCCC3)cc2[N+](=O)[O-])cc1 | -83%
COc1ccccc1NC(=O)c1ccc(C(=O)c2ccccc2)o1 | -69.4%
FC(F)(F)c1cccc(-c2noc(CN3CCOCC3)n2)c1 | 6.74%
COc1ccccc1OCC(=O)NCCSCc1ccccc1Cl | -22.6%
CCCC(=O)NC(C)C(c1cccs1)N1CCN(c2ccccc2)CC1 (stereo not shown) | -7.64%
